For assay [1], the system named is CRL-7250. Nature of the assay: Cytotoxic Profiling of Annotated Libraries Using Quantitative High-Throughput Screening (AID 1296008). Also: nearly all actives have a fitted effect of over 60% in size. Also: potency is read from the fitted curve at half-maximal effect. As to max response: % is scaled to controls: 0 for no effect and ±100 for the full control effect. The note with it: Five cell lines viability, CellTiter-Glo ATP luminescence, 48-72 h; max response: hits give low values. The procedure, abridged:
(§1)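 Compounds were pin-transferred onto cells and incubated 48 or 72 hr at 37 degree Celsius, 95% humidity. CellTiter-Glo was added, plates sat 10 min at room temperature, then ATP-coupled luminescence was imaged as the viability read-out.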

In assay [2] the test system is HEK293. The assay is described as above. The settings on record: Five cell lines viability, CellTiter-Glo ATP luminescence, 48-72 h; max response: hits give low values. The method, boiled down:
as §1

The subject of assay [3] is HaCat. Described as above. The note with it: Five cell lines viability, CellTiter-Glo ATP luminescence, 48-72 h; max response: hits give low values. The procedure, abridged: as §1
Assay [4] relates to KB-3-1. The assay is described as above. The note with it: Five cell lines viability, CellTiter-Glo ATP luminescence, 48-72 h; max response: hits give low values. The method, boiled down: as §1
Assay [5] concerns NIH3T3. The assay is described as above. The note with it: Five cell lines viability, CellTiter-Glo ATP luminescence, 48-72 h; max response: hits give low values. The method, boiled down:
as §1

The test system of assay [6] is HEK293T. Nature of the assay: qHTS assay to identify novel small-molecules to repurpose for Merkel cell carcinoma treatment (AID 1296009). Also: nearly all actives have a fitted effect of over 60% in size. Also: potency is read from the fitted curve at half-maximal effect. The settings on record: MCC and control cell lines, CellTiter-Glo viability, 72 h; at 44.8 µM (top of the series) unless noted. The method, boiled down:
(§2)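 Cells exposed to NPC (8-point) and MIPE (11-point) compound dilutions for 72 hr at 37 degree celsius; viability read by CellTiter-Glo luminescence, normalized to no-cell and DMSO in-plate controls.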

The test system of assay [7] is MCC-13. The description is as above. The settings on record: MCC and control cell lines, CellTiter-Glo viability, 72 h; series mostly up to 46 µM. The procedure, abridged: as §2
Assay [8] has as its system MKL-1. The assay is described as above. The note with it: MCC and control cell lines, CellTiter-Glo viability, 72 h; series mostly up to 46 µM. The procedure, abridged: as §2
The test system of assay [9] is MKL-2. The assay is described as above. The settings on record: MCC and control cell lines, CellTiter-Glo viability, 72 h; series mostly up to 46 µM. The procedure, abridged:
as §2

Assay [10] relates to UISO. The description is as above. The note with it: MCC and control cell lines, CellTiter-Glo viability, 72 h; series mostly up to 46 µM. The method, boiled down: as §2
The test system of assay [11] is WaGa. The description is as above. The settings on record: MCC and control cell lines, CellTiter-Glo viability, 72 h; series mostly up to 46 µM. The procedure, abridged:
as §2

The test system of assay [12] is C33A. Nature of the assay: Primary qHTS to identify gynecologic anti-cancer compounds using libraries of approved drugs and bioactive compounds (AID 1345084). Also: % is scaled to controls: 0 for no effect and ±100 for the full control effect; nearly all actives have a fitted effect of over 55% in size. The settings on record: Gynecologic cancer cell panel viability, ATPlite luminescence, 48 h; series mostly up to 57.5 µM. The method, boiled down: (§3)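 Measured: luminescence after ATPlite addition (15 min, RT). Exposure: 48 h, 37 C, 5% CO2.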

In assay [13] the test system is CAOV3. The assay is described as above. The settings on record: Gynecologic cancer cell panel viability, ATPlite luminescence, 48 h; series mostly up to 57.5 µM. The procedure, abridged: as §3
The subject of assay [14] is CASKI. The assay is described as above. The note with it: Gynecologic cancer cell panel viability, ATPlite luminescence, 48 h; series mostly up to 57.5 µM. The method, boiled down: as §3
The test system of assay [15] is TAB165. Nature of the assay: qHTS profiling for inhibitors of Plasmodium falciparum proliferation (AID 504749). Also: nearly all actives have a fitted effect of over 60% in size. Also: potency is read from the fitted curve at half-maximal effect. The settings on record: P. falciparum in erythrocytes, SYBR Green DNA, 72 h; series mostly up to 28.7 µM. The method, boiled down:
(§4)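 P. falciparum-infected erythrocytes (0.3% parasitemia, 2.5% hematocrit final) were exposed to compounds for 72 h at 37 C in 5% CO2, then lysed with SYBR Green buffer overnight at room temperature; parasite DNA fluorescence was normalized to artemisinin and DMSO controls.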

The subject of assay [16] is W2. Described as above. The settings on record: P. falciparum in erythrocytes, SYBR Green DNA, 72 h; series mostly up to 28.7 µM. The procedure, abridged: as §4
In assay [17] the test system is HACAT. As to the kind of experiment: qHTS assay to identify novel small-molecules to repurpose for Merkel cell carcinoma treatment (AID 1296009). Also: nearly all actives have a fitted effect of over 60% in size. Also: potency is read from the fitted curve at half-maximal effect. The settings on record: MCC and control cell lines, CellTiter-Glo viability, 72 h; at 44.8 µM (top of the series) unless noted. The method, boiled down:
as §2

Assay [18] concerns MCC-26. The description is as above. The note with it: MCC and control cell lines, CellTiter-Glo viability, 72 h; series mostly up to 46 µM. The method, boiled down:
as §2

Assay [19] concerns NIH3T3. The assay is described as above. The settings on record: MCC and control cell lines, CellTiter-Glo viability, 72 h; at 44.8 µM (top of the series) unless noted. The method, boiled down: as §2
In assay [20] the test system is TAB113. Nature of the assay: qHTS profiling for inhibitors of Plasmodium falciparum proliferation (AID 504749). Also: nearly all actives have a fitted effect of over 60% in size. Also: potency is read from the fitted curve at half-maximal effect. The settings on record: P. falciparum in erythrocytes, SYBR Green DNA, 72 h; series mostly up to 28.7 µM. The method, boiled down: as §4

Molecules are shown by their SMILES. Values joined by “and” are separate entries in the source; they are usually repeats but may differ in a detail not shown here. Equal entries are not always repeated. Inconclusive results are not listed. Values without a mark were called inactive. Active and inactive are the calls of the source. Calls follow the shape of the dose curve; as a rule, active = well fitted curve in the direction sought with a large enough effect; inconclusive = small, poorly fitted or top-dose-only effect, or another doubt; inactive = no such curve, though single readings can be large; an effect the other way counts as inactive or inconclusive.

For the molecule `CNC(=O)CN(CCN(CCN(CC(=O)[O-])CC(=O)NC)CC(=O)[O-])CC(=O)[O-].O.[Gd+3]`, the outcome in [1], in [2] and in [6] was inactive. Besides, the max response is -1.56% in assay [3]; -5.37% and -4.64% in assay [4]; -1.76% in assay [5]. Also, the Potency entry in [7], in assay [8], in assay [9], in assay [10], in assay [11] and in assay [12] was “inactive” each time. The Potency result in assay [13] and in [14] was “inactive” each time.
With `O=C1OCCN1/N=C/c1ccc([N+](=O)[O-])o1`, the Potency in [15] is 11200 nM (active); in [16], 15100 nM (active). The results for the max response in assay [1], in assay [2] and in assay [4] were -8.39%, -25% and -3.42%, respectively. Besides, the outcome in assay [3], in [5], in [17] and in [19] was inactive. Moreover, the Potency result in assay [7], in assay [18], in assay [12] and in assay [14] was “inactive” in each case.
Take `CCOc1ccc(NC(=O)CC(C)O)cc1` (centres undefined): the Potency entry in assay [20], in assay [15], in assay [7], in [18], in [8] and in [9] was “inactive” in each case. The Potency entry in assay [10], in [11], in assay [12], in assay [13] and in assay [14] was “inactive” each time. Also, the max response in [1] is -0.463%; in assay [2], 2.44%; in [3], -5.23%; in assay [4], -22.8%; in assay [5] it was 4.45%.
Regarding `CC(C)(C(=O)c1cccnc1)c1cccnc1`, the Potency result in assay [20], in assay [15], in assay [16], in assay [7], in [18] and in [8] was “inactive” throughout. The Potency entry in [9], in [10], in assay [11], in assay [12], in [13] and in assay [14] was “inactive” throughout. The max response in assay [1] was -2.01%; in [3] it was 3.03%; in assay [4], 11%. In addition, the outcome in assay [2], in [5], in assay [6] and in assay [19] was inactive.
In the case of `CCCCC(CC)CN=C(N)NC(N)=NCCCCCCN=C(N)NC(N)=NCC(CC)CCCC` (centres undefined), the Potency was 1780 nM (active) in [20]; 1260 nM (active) in assay [15]; 1070 nM (active) in assay [16]; 7500 nM (active) in assay [1]; 2990 nM (active) in [2]; 6680 nM (active) in [3]. Moreover, the Potency is 10600 nM (active) in assay [7]; 1330 nM (active) in [8]; 1880 nM (active) in [9]; 1880 nM (active) in [10]; 2660 nM (active) in [11].
For `CCOC(=O)c1cccc(N)c1`, the Potency result in assay [20], in assay [15], in assay [7], in [18], in [8] and in [9] was “inactive” throughout. Besides, the Potency result in assay [10], in assay [11], in assay [12], in [13] and in assay [14] was “inactive” throughout. Further, the max response in assay [1] was -5.88%; in assay [2], -0.911%; in assay [3], -20.5%; in assay [4], -6.64%; in assay [5], -6.41%.

The values are drawn from PubChem BioAssay (NCATS).
